# Measurements as given in PubChem BioAssay AID1745849 (National Center for Advancing Translational Sciences (NCATS), 2022).
# Screen size: about 2,100 compounds; about 320 (15%) were called active. Roughly 52% stayed inconclusive and do not appear here. The call rests on the fitted dose curve; in most records, active means well fitted cell-killing curve with a large enough effect; inconclusive means small, poorly fitted or top-dose-only effect, or effect the other way; inactive means flat fitted curve, though single readings scatter. This is one part of the list. A call without a number means that no potency is given here.
# Assay: Viability Counterscreen for CMV-Luciferase Assay of Inhibitors of ATXN expression; further: nearly all actives have a fitted effect of over 55% in size
# Conditions: HEK-293 CMV-luciferase cells viability, protease fluorescence, 24 h
# In short: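 Cells: HEK-293/CMV-luc in phenol-red-free DMEM, 2 hr settle. Cpd dose, 24 hr, 37 °C, 5% CO2. Viability: Gly-Phe-AFC 25 uM final, 30 min, fluor. Then SteadyGlo, 5 min RT, lumin.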
# Potency means the concentration at half of the fitted maximal effect.
row,SMILES,Potency
1,Cc1nc(-c2c(C(F)(F)F)noc2-c2ccc(O)cc2O)cs1,inactive
2,CC1(C)Cc2ccccc2C2=NNC(=O)C2=N1,25.1 µM (active)
3,CS(=O)(=O)N(CC(O)CON=C1c2ccccc2-c2ccccc21)c1ccc(F)cc1 (stereo not drawn),inactive
4,NS(=O)(=O)c1ccc(N2N=C(c3ccccc3)CC2c2cccc(Cl)c2)cc1 (stereo not drawn),inactive
5,CC(N)c1csc(NC(=O)c2cc(C(C)(C)C)nn2Cc2ccccc2)n1 (stereo not drawn),inactive
6,CN(C)CCCNC(=O)/C=C/c1ccc(OCc2c(F)cccc2Cl)cc1,inactive
7,CCc1nc2c(OCc3ccc(Cl)cc3Cl)cccn2c1N(C=O)Cc1ccc(OC)cc1,inactive
8,CCOc1ccccc1C(=O)Nc1ccc2nc(N3CCN(c4ncccn4)CC3)cc(C)c2c1,inactive
9,Cc1cccc(OCCSc2nc3ncnc(N)c3[nH]2)c1,inactive
10,CCN(CC)CCNC(=O)CCc1c(C)nc2c(c(C)nn2-c2ccc(C)cc2)c1C,3.55 µM (active)
11,O=C(CN1C(=O)c2ccccc2S1(=O)=O)N1CCc2ccccc21,inactive
12,Cc1csc(NC(=O)COCC(=O)O)c1-c1nc2ccccc2s1,inactive
13,Cn1c(CO)c(-c2ccccc2)c2cc([N+](=O)[O-])ccc21,inactive
14,Cc1cc(C)nc(NNS(=O)(=O)c2ccc(F)c(Cl)c2)n1,inactive
15,Cc1ccc(C(=O)N2CCN(c3ccc(NC(=S)NC(=O)c4cccs4)cc3)CC2)cc1,inactive
16,COCc1ccc(CN2CCC(C(=O)Nc3cccc(-c4cccc(Cl)c4)c3)CC2)o1,17.8 µM (active)
17,O=C(Nc1nc(-c2ccccc2)cs1)c1ccccc1NS(=O)(=O)c1ccc(F)cc1,3.16 µM (active)
18,CCOc1ccc(/C=C/[N+](=O)[O-])c2ccccc12,20 µM (active)
19,Cc1c(C(=O)NCc2ccc(Cl)c(Cl)c2)sc(=O)n1Cc1ccc(S(C)(=O)=O)cc1,inactive
20,Cn1c(/C=C/c2ccc(Cl)cc2Cl)c([N+](=O)[O-])c(=O)n(C)c1=O,10 µM (active)
21,CCC(=O)NC(c1ccco1)c1cc(Cl)c2cccnc2c1O (stereo not drawn),inactive
22,Cc1cccc(/C=C/C(=O)c2ccc([N+](=O)[O-])o2)c1,3.16 µM (active)
23,COc1ccccc1NS(=O)(=O)c1cccc(C(=O)N/N=C/c2ccc([N+](=O)[O-])o2)c1,10 µM (active)
24,N#Cc1c(Oc2ccc3ccccc3c2)sc(C(=O)c2ccccc2)c1N,inactive
25,O=C(N/N=C/c1cc(Br)cc(Br)c1O)c1cccc(N2CCCC2=O)c1,inactive

row,SMILES,Potency
1,O=C(c1ccco1)N(CCCN1CCOCC1)c1nc(-c2ccc(Cl)cc2)cs1,inactive
2,CCn1cc(C(=O)NCCCN2CCCC(C)C2)c(=O)c2cc(S(=O)(=O)N3CCc4ccccc4C3)ccc21 (stereo not drawn),inactive
3,COc1cc2nc(N(C)C)nc(N)c2cc1OC,25.1 µM (active)
4,CCCCC/C=C/C1=CC(=O)C[C@H](c2ccc(OC)c(OC)c2)C1,inactive
5,CN1CCN(CC#CCn2c3ccccc3c3ccccc32)CC1,inactive
6,Cc1ccc2c(CC(=O)NNC(=O)c3ccccc3O)coc2c1,inactive
7,Cc1cccc(N2CCN(C(=O)CNC(=O)Cc3ccccc3)CC2)c1C,inactive
8,OC(c1cc(F)cc(Cl)c1)c1ncc(-c2cccc(C(F)(F)F)c2)[nH]1 (stereo not drawn),inactive
9,Cc1cc(C(=O)N/N=C/c2cc(Br)ccc2OC(=O)c2ccccc2)n[nH]1,inactive
10,Cc1ccc(NC(=O)C2CCN(S(=O)(=O)c3ccc(N4CCCC4=O)cc3)CC2)cc1Cl,inactive
11,CC(=O)c1c(C)[nH]c(C(=O)Nc2nc(-c3ccc(-c4ccccc4)cc3)cs2)c1C,11.2 µM (active)
12,COc1ccc(NC2=NCC(Cc3ccc(Br)cc3)S2)cc1 (stereo not drawn),inactive
13,COc1cc(C)c(C(=O)CC(=O)c2c(C)cc(OC)cc2C)c(C)c1,inactive
14,O=C(Nc1ccc[n+](CC(=O)c2cccc3ccccc23)c1)c1ccccc1,3.16 µM (active)
15,CCC(C)n1cnc2c(c1=O)c1nc3ccccc3nc1n2-c1ccc2c(c1)OCCO2 (stereo not drawn),inactive
16,CCc1sc(C(=O)Nc2nc(-c3ccccn3)cs2)cc1C,11.2 µM (active)
17,C/C(=N\Nc1cc(N2CCOCC2)nc(C)n1)c1cccc([N+](=O)[O-])c1,inactive
18,O=[N+]([O-])c1ccccc1S(=O)(=O)Nc1cccc2cccnc12,11.2 µM (active)
19,CCCC(=O)N1CCCC(c2cc(C(=O)Nc3ccccc3)no2)C1 (stereo not drawn),inactive
20,O=C(Nc1ccc(Oc2ccc(NC(=O)Nc3ccc([N+](=O)[O-])cc3)cc2)cc1)Nc1ccc([N+](=O)[O-])cc1,10 µM (active)
21,O=C(CP(=O)(c1ccccc1)c1ccccc1)N/N=C/c1cc(Br)cc(Br)c1O,inactive
22,COc1ccccc1-c1cc2nc(-c3ccccc3)cc(N3CCN(C(=O)c4ccoc4)CC3)n2n1,10 µM (active)
23,C=CCc1cccc(CNc2nc3ccccc3n2C(C)C)c1O,inactive
24,Cc1cc(C)c2nc(N(CCCN(C)C)C(=O)c3ccc4c(c3)OCCO4)sc2c1,31.6 µM (active)
25,COCC(=O)OC/C(O)=C(\C#N)c1nc2ccccc2[nH]1,inactive

row,SMILES,Potency
1,CCCCCC(=O)N/N=C(\C)c1ccccn1,inactive
2,C=CCNc1oc(-c2ccc(Cl)cc2)nc1C#N,inactive
3,NNC(=O)/C(=N/Nc1ccccc1)S(=O)(=O)c1ccc(Cl)cc1,10 µM (active)
4,Cc1c(C(=O)Nc2nccs2)sc2nc(-c3cccs3)cc(C(F)(F)F)c12,inactive
5,Nc1ccn([C@@H]2O[C@H](CO)[C@@H](O)[C@@H]2O)c(=O)n1,inactive
6,Cc1ccc(OCCn2cc(/C=N/NC(=O)c3ccncc3)c3ccccc32)cc1,inactive
7,O=C(CSc1nnc(-c2ccccc2)o1)Nc1ccccc1F,inactive
8,CCCCn1c(SCC(=O)Nc2cc(C(F)(F)F)cc(C(F)(F)F)c2)nnc1C(CC)N(C)C (stereo not drawn),inactive
9,COc1ccc2c(c1)C(SCC(=O)NCCc1ccc(Cl)cc1)CC(C)(C)O2 (stereo not drawn),inactive
10,COC(=O)C1=C(C)N(c2ccc(Cl)c(Cl)c2)C(=O)C1,inactive
11,Cc1nc(SCc2ccc(C(=O)O)cc2)nc2c1CCCC2,inactive
12,COC(=O)c1cc(Cl)ccc1NCC(N)c1ccccc1 (stereo not drawn),inactive
13,CCn1c(C)nc2cc(C(=O)N/N=C(\C)c3ccc(OC)cc3O)ccc21,inactive
14,COc1ccccc1/C=C1\SC(=S)N(CCC(=O)NC2=NCCS2)C1=O,inactive
15,Cc1ccc(N=Nc2ccc(O)c3ncccc23)cc1,10 µM (active)
16,Brc1cnc2nc(SCc3nc4ccccc4[nH]3)[nH]c2c1,inactive
17,CCOc1ccc(NC(=O)Nc2nnc(CC(=O)NCc3ccccc3)s2)cc1,inactive
18,C/C(=N\NC(=O)C12CCC(C)(C(=O)O1)C2(C)C)c1ccccc1O (stereo not drawn),inactive
19,CCC1(c2ccccc2)ON(c2c(Br)cccc2Br)C1=O (stereo not drawn),17.8 µM (active)
20,CC(C)CCNC(=O)COc1cccc2c1OC(C)(C)C2,inactive
21,CCCC/C(C)=N/NC(=O)c1cn(-c2ccccc2)nc1-c1ccccc1,inactive
22,CCOC(=O)c1sc2nc(CSc3ccccc3)nc(NCCN(C)C)c2c1C,inactive
23,CCC(=O)NC(C)c1cc(Cl)c2cccnc2c1O (stereo not drawn),inactive
24,CCCN(CCC)S(=O)(=O)c1ccc(C(=O)Nc2nnc(-c3cc(OC)cc(OC)c3)o2)cc1,7.08 µM (active)
25,COc1ccc(-c2nc(CN3CCN(c4ncnc5ccccc45)CC3)c(C)o2)c(OC)c1,inactive

row,SMILES,Potency
1,Cc1onc(-c2ccccc2)c1C(=O)Nc1ccc(S(=O)(=O)NC(C)(C)C)cc1,inactive
2,COc1ccc(C(=O)/C=C/c2ccc(OC3CSC3)cc2)cc1OC,inactive
3,COc1ccc(CC2C(=O)NC(C)C(=O)N(C)C3Cc4ccc(cc4)Oc4cc(ccc4O)CC(C(=O)NC(C)C(=O)NC(C)C(=O)N2C)N(C)C3=O)cc1 (stereo not drawn),0.316 µM (active)
4,Cc1ccc(/C=C2/CNC/C(=C/c3ccc(C)cc3)C2=O)cc1,8.91 µM (active)
5,O=C(NN=Cc1ccc(O)cc1O)c1ccccc1NS(=O)(=O)c1cccs1,inactive
6,O=C(NC(Nc1ncc(S(=O)(=O)c2ccc([N+](=O)[O-])cc2)s1)(C(F)(F)F)C(F)(F)F)c1ccc(Cl)cc1,10 µM (active)
7,Cn1c(COc2ccc(Cl)cc2)nnc1SCc1ncc(-c2ccccc2)o1,inactive
8,Cc1ccc(S(=O)(=O)c2nc(NCc3ccc4c(c3)OCO4)sc2Cl)cc1,inactive
9,c1ccc(Cn2c(-c3ccccc3)c[n+]3c2SCCC3)cc1,inactive
10,Cc1ccc(C)c(/C=C/C(=O)c2ccccc(=O)c2O)c1,20 µM (active)
11,CC(=O)c1sc(NC(=O)c2cc(-c3ccccc3)nn2-c2ccccc2)nc1C,inactive
12,Cc1onc(-c2c(F)cccc2Cl)c1C(=O)Nc1nnc(C(F)(F)F)s1,inactive
13,COc1ccc(CC(N)c2csc(NC(=O)c3cc(C(C)(C)C)nn3Cc3ccccc3)n2)cc1 (stereo not drawn),inactive
14,c1ccc(-c2sc3ccccc3c2-c2ccc(OCCN3CCCC3)cc2)cc1,35.5 µM (active)
15,CCOC(=O)C1=CCN(S(=O)(=O)c2ccc(C)cc2)C1c1cccc(Cl)c1 (stereo not drawn),inactive
16,O=C1C=CCC(/C=C/c2ccccc2)O1 (stereo not drawn),31.6 µM (active)
17,Cc1ccccc1C(=O)N/N=C/c1ccc([N+](=O)[O-])s1,22.4 µM (active)
18,CCCCNC(=O)C1(C)CCCCN1Cc1ccccc1-c1ccccc1 (stereo not drawn),inactive
19,NC(=O)c1c(NC(=O)c2ccc(S(=O)(=O)N3CCOCC3)cc2)sc2c1CCCCC2,inactive
20,O=C(CSc1nc2ncc(Br)cc2[nH]1)Nc1ccccc1-c1ccccc1,inactive
21,CC(C)NC1CCC(Nc2ccnc3cc(Cl)ccc23)CC1 (stereo not drawn),15.8 µM (active)
22,COc1ccc([C@@]2(C(C)C)ON(c3ccccc3C(F)(F)F)C2=O)cc1,inactive
23,CN(C)C(=O)c1cccc(-c2cnc3c(NC=O)cc(-c4ccc(F)cc4)cn23)c1,inactive
